Source: PubChem BioAssay (EPA / NIEHS)
The source made the active and inactive calls. Rule for the calls: active = hit-call score of the fitted dose curve at least 0.9, where 1 is the maximum; inactive = score below 0.9.

Columns and labels:
[1] = ATG_GLI_CIS: Attagene CIS-FACTORIAL HepG2 Assay for human Zinc Finger Protein GLI1 (AID 2282945); settings: HepG2, Attagene cis-factorial reporter mRNA, GLI element; actives raise or lower the signal
Method in brief: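 Transiently transfected HepG2 cells report endogenous transcription factor activity via cis-element-driven reporter units. After 24 h compound exposure, reporter mRNA was measured by RT-PCR with capillary electrophoresis; bidirectional fitting against DMSO baseline.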

[2] = ATG_GRE_CIS: Attagene CIS-FACTORIAL HepG2 Assay for human Glucocorticoid Response Elements (GRE) (AID 2282947); settings: HepG2 GRE cis-reporter, Attagene multiplex mRNA; actives raise or lower the signal
Method in brief: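 Fluorescence intensity of reporter-specific cDNA fragments, separated by capillary electrophoresis, provides the signal. Constructs carry cis-regulating promoters in transiently transfected HepG2 liver cells; 24 h incubation; fitting is bidirectional against DMSO.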

[3] = ATG_ISRE_CIS: Attagene CIS-FACTORIAL HepG2 Assay for human Interferon Regulatory Factor 1 (IRF1) binding to an Interferon-Stimulated Response Element (ISRE) (AID 2282948); settings: HepG2 ISRE cis-reporter (Attagene), mRNA transcription readout; actives raise or lower the signal
Method in brief: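 Endogenous transcription factor activity read as reporter transcript abundance via RT-PCR and capillary electrophoresis. HepG2 cells transiently transfected, 24 h chemical exposure. Gain or loss fitted against DMSO baseline.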

[4] = ATG_M_32_CIS: Attagene CIS-FACTORIAL HepG2 Assay for M32 Transcription Factor (Internal Marker) (AID 2282949); settings: HepG2 Attagene cis-factorial M32 reporter, mRNA; actives raise or lower the signal;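 note: background control marker of the multiplexed CIS panel rather than a real target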
Method in brief: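 HepG2 human liver cells transiently transfected with cis-promoter-driven multiple reporter transcription units, dosed 24 h. Reporter mRNA quantified by RT-PCR, FAM-labelled primer extension, HpaI digest and capillary electrophoresis; bidirectional fit versus DMSO baseline.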

[5] = ATG_M_06_CIS: Attagene CIS-FACTORIAL HepG2 Assay for M06 Transcription Factor (Internal Marker) (AID 2282950); settings: HepG2 Attagene CIS-FACTORIAL M06 internal marker reporter; actives raise or lower the signal
Method in brief: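 Internal background marker within multiplexed cis-reporter HepG2 system. Cells transiently transfected, dosed 24 h; reporter mRNA measured by RT-PCR, HpaI digestion and capillary electrophoresis. Bidirectional fit relative to DMSO.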

[6] = molecular target: Hypoxia-inducible factor 1-alpha (Homo sapiens) (UniProt Q16665); experiment: ATG_HIF1a_CIS: Attagene CIS-FACTORIAL HepG2 Assay for human Hypoxia Inducible Factor 1 (HIF1A) (AID 2282951); settings: HepG2 Attagene cis-factorial HIF1a reporter transcription; actives raise or lower the signal
Method in brief: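 Endogenous-TF cis reporter readout, human HepG2 cells, 24 h incubation; mRNA detected via RT-PCR and capillary electrophoresis fluorescence; DMSO-normalised bidirectional fitting.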

[7] = molecular target: Hepatocyte nuclear factor 6 (Homo sapiens) (UniProt Q9UBC0); experiment: ATG_HNF6_CIS: Attagene CIS-FACTORIAL HepG2 Assay for human Hepatocyte Nuclear Factor 6 (HNF6) (AID 2282952); settings: HepG2 Attagene cis-factorial HNF6 reporter transcription; actives raise or lower the signal
Method in brief: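 First, HepG2 cells were transfected with the multiplexed cis reporter library and dosed with chemical for 24 h. Next, RNA was reverse-transcribed, PCR-amplified and fluorescently labelled. Finally, HpaI-digested fragments were read by capillary electrophoresis.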

[8] = molecular target: Heat shock factor protein 1 (Homo sapiens) (UniProt Q00613); experiment: ATG_HSE_CIS: Attagene CIS-FACTORIAL HepG2 Assay for human Heat Shock Transcription Factor 1 (HSE) (AID 2282953); settings: HepG2 HSE cis-reporter, Attagene RNA transcription; actives raise or lower the signal
Method in brief: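 HepG2 cells transfected with cis-promoter reporter units sensing endogenous transcription factor activity; reporter mRNA quantified 24 h post-dose by RT-PCR and capillary electrophoresis of 6-FAM-labelled products. Bidirectional fitting against DMSO.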

[9] = ATG_MRE_CIS: Attagene CIS-FACTORIAL HepG2 Assay for human Metal Responsive Element (MRE) (AID 2282954); settings: HepG2 MRE cis-reporter transcription, Attagene multiplex; actives raise or lower the signal
Method in brief: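 Measured here is mRNA induction from an MRE cis-element reporter in HepG2 after 24 h, quantified by fluorescence of labelled RT-PCR products on capillary electrophoresis; gain- and loss-of-signal fits use DMSO as baseline.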

[10] = molecular target: Bile acid receptor (Homo sapiens) (UniProt Q96RI1); experiment: ATG_IR1_CIS: Attagene CIS-FACTORIAL HepG2 Assay for human Nuclear Receptor Subfamily 1 Group H Member 4 (NR1H4), IR1 submotif (AID 2282946); settings: IR1 reporter transcription, actives raise or lower the signal
Method in brief: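 Fluorescence of capillary-separated, HpaI-digested RT-PCR reporter products gave IR1-element mRNA induction in HepG2 cells 24 h after dosing. Endogenous transcription factors drove the cis-regulated reporters; activity was fitted bidirectionally against DMSO.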

Measured: AC50

Chain of Hepatocyte nuclear factor 6 (Homo sapiens) (Q9UBC0 whole entry, looked up, the tested form may be a part): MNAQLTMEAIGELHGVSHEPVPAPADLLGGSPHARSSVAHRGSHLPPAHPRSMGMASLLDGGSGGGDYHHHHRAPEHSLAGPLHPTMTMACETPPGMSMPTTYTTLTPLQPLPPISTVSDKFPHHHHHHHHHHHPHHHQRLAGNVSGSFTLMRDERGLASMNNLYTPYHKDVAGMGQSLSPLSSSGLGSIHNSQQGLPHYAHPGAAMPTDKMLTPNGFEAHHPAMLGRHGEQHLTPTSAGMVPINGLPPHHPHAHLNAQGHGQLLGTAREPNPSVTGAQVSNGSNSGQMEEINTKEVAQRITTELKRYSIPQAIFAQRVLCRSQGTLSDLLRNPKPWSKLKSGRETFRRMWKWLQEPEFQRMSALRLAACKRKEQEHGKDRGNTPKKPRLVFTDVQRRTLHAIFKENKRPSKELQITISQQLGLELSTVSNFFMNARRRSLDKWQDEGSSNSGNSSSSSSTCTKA
Chain of Bile acid receptor (Homo sapiens) (Q96RI1 whole entry, looked up): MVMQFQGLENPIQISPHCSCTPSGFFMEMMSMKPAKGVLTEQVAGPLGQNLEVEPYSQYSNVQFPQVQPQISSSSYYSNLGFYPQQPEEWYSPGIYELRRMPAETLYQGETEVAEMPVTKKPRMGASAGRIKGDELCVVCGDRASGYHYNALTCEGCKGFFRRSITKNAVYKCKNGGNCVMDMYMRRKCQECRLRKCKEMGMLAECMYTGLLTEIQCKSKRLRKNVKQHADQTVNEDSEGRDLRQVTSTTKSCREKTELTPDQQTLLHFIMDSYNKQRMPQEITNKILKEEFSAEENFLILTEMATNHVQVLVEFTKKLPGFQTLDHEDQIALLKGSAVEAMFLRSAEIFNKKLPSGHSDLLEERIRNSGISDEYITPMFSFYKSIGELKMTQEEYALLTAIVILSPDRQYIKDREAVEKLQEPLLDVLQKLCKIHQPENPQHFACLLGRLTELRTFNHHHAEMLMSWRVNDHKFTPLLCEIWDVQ
Chain of Heat shock factor protein 1 (Homo sapiens) (Q00613 whole entry, looked up): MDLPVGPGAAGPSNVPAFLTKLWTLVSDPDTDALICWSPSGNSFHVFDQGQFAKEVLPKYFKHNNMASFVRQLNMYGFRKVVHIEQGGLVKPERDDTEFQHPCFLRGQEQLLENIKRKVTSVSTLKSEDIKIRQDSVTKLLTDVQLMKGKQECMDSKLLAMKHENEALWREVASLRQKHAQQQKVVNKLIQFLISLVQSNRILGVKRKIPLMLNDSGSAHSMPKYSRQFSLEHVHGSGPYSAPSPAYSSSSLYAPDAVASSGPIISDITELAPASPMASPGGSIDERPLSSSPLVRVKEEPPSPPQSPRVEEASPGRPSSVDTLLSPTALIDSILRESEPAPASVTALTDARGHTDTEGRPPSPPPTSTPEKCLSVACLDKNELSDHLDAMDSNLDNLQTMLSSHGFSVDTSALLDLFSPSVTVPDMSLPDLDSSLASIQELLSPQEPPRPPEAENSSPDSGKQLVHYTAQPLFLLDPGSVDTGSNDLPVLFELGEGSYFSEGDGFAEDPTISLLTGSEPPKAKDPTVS
Chain of Hypoxia-inducible factor 1-alpha (Homo sapiens) (Q16665 whole entry, looked up): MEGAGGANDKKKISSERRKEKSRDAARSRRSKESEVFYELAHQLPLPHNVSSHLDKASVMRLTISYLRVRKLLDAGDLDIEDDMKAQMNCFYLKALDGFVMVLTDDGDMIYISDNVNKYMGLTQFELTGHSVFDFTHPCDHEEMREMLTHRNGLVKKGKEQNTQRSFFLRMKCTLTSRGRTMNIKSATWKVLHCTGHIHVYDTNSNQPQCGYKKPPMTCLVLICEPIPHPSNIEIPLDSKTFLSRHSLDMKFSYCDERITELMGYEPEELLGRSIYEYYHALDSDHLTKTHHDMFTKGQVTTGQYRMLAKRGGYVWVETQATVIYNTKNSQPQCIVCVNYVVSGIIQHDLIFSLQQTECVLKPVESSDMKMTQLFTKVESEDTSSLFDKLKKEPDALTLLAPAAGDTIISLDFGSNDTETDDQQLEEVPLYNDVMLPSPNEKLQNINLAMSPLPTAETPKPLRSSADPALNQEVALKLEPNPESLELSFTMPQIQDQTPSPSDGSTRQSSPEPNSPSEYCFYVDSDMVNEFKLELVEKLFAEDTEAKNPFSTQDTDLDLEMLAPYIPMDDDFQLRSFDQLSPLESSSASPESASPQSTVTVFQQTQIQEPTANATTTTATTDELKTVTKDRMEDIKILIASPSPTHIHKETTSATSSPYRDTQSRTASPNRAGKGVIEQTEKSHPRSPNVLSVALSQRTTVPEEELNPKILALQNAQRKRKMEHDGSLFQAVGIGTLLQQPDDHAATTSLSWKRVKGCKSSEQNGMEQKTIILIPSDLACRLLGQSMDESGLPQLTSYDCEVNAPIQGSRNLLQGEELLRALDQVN

CCCCCCCCCCCCCCCCC
inactive: [1] | [2] | [3] | [4] | [5] | [6] | [7] | [8] | [9]

O=c1[nH]cccc1O
inactive: [1] | [2] | [3] | [4] | [5] | [6] | [7] | [8] | [9]

Cc1cccc(C)n1
inactive: [1] | [2] | [3] | [4] | [5] | [6] | [7] | [8] | [9]

CC(C)Nc1ccc(NC(C)C)c2c1C(=O)c1ccccc1C2=O
inactive: [10] | [2] | [3] | [4] | [5] | [6] | [7] | [8] | [9]

NC(=O)C(F)(F)C(F)(F)C(F)(F)C(F)(F)C(N)=O
inactive: [1] | [2] | [3] | [4] | [5] | [6] | [7] | [8] | [9]

COCCOCCC[Si](C)(O[Si](C)(C)C)O[Si](C)(C)C
inactive: [1] | [3] | [4] | [5] | [6] | [7] | [9]
active: [2] 8.99 µM | [8] 20.3 µM

CCOC(=O)C1CC(=O)C(=C(O)C2CC2)C(=O)C1 (configuration not stated)
inactive: [1] | [2] | [4] | [5] | [6] | [7] | [8] | [9]

COC(F)(C(F)F)C(F)(F)F (configuration not stated)
inactive: [1] | [10] | [2] | [4] | [5] | [6] | [7] | [8] | [9]

O=C(O)C(F)(F)C(F)(F)C(F)(F)OC(F)(C(F)(F)F)C(F)(F)F
inactive: [1] | [2] | [3] | [4] | [5] | [6] | [7] | [8] | [9]

NCC(F)(F)C(F)(F)C(F)(F)C(F)(F)C(F)(F)C(F)(F)C(F)(F)C(F)(F)F
inactive: [1] | [10] | [2] | [4] | [5] | [6] | [7] | [8] | [9]

CCCCOC(=O)[C@H](C)O
inactive: [1] | [2] | [3] | [4] | [5] | [6] | [7] | [8] | [9]

CCc1cc(Cc2cc(CC)c(N)c(CC)c2)cc(CC)c1N
active: [1] 60.5 µM | [7] 56.6 µM | [8] 60 µM | [9] 26.1 µM
inactive: [10] | [2] | [4] | [5] | [6]

Cc1cnccn1
inactive: [1] | [2] | [4] | [5] | [6] | [7] | [8] | [9]

CC(=O)C=O
inactive: [1] | [2] | [3] | [4] | [5] | [6] | [7] | [8] | [9]

N#CCCOCCC#N
inactive: [1] | [2] | [3] | [4] | [5] | [6] | [7] | [8] | [9]

O=S(=O)(OCC(F)(F)F)C(F)(F)C(F)(F)C(F)(F)C(F)(F)F
inactive: [1] | [10] | [2] | [4] | [5] | [6] | [7] | [8] | [9]

CC(=O)c1ccccc1N
inactive: [1] | [2] | [3] | [4] | [5] | [6] | [7] | [8] | [9]

O=C=Nc1cccc2c(N=C=O)cccc12
inactive: [1] | [2] | [3] | [4] | [5] | [6] | [7] | [8] | [9]

CCCCCCCCCCCCCC[P+](CCCC)(CCCC)CCCC
active: [8] 0.82 µM | [9] 0.871 µM
inactive: [1] | [2] | [3] | [4] | [5] | [6] | [7]

OC(O)C(F)(F)C(F)(F)F
inactive: [1] | [2] | [4] | [5] | [6] | [7] | [8] | [9]
active: [3] 108 µM

O=C(O)C(F)(F)C(F)(F)C(F)(F)C(F)(F)C(F)(F)C(F)(F)C(F)F
inactive: [1] | [2] | [3] | [4] | [5] | [6] | [7] | [8] | [9]

CCc1ccc(C)nc1
inactive: [1] | [10] | [2] | [4] | [5] | [6] | [7] | [8] | [9]

NC(=O)C(F)(F)C(F)(F)C(F)(F)F
inactive: [2] | [3] | [4] | [5] | [6] | [7] | [8] | [9]

C[Si](C)O[Si](C)C
inactive: [10] | [2] | [3] | [4] | [5] | [6] | [7] | [8] | [9]

CC(C)OC(=O)COc1ccc(Cl)cc1Cl
inactive: [10] | [2] | [4] | [5] | [6] | [7] | [8] | [9]

CN(C)C(C)(C)CO
inactive: [10] | [2] | [4] | [5] | [6] | [7] | [8] | [9]

Brc1ccccn1
inactive: [10] | [2] | [3] | [4] | [5] | [6] | [7] | [8] | [9]

NC(O)(C(F)(F)F)C(F)(F)F
inactive: [10] | [2] | [3] | [4] | [5] | [6] | [7] | [8] | [9]

CCN=c1cc2oc3cc(NCC)c(C)cc3c(-c3ccccc3C(=O)OCC)c-2cc1C
active: [10] 16.5 µM | [8] 17 µM | [9] 9.29 µM
inactive: [2] | [4] | [5] | [6] | [7]

CCC/C=C/CO
inactive: [10] | [2] | [3] | [4] | [5] | [6] | [7] | [8] | [9]

FC(F)(F)C(F)(F)C(F)(F)CC1CO1 (configuration not stated)
inactive: [10] | [2] | [4] | [5] | [6] | [7] | [8] | [9]
